Bioassay records (PubChem)
Most compounds without a hit are left out; they make up all but 7.4% or so of the library.
SMN2 splice up: SMN2 splice variant enhancement. AID 1458. HEK293 SMN2-luciferase splicing reporter, luminescence, 30-36 h. hit rate 2.8% among 210,000. Potency, µM (top dose mostly 46.1 µM), actives largely listed as activators; note: nearly all actives have a fitted effect of over 55% in size
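HEK293 cells carry an SMN2 minigene-luciferase reporter in which exon 7 inclusion puts luciferase in frame. Cells were seeded at 2000 cells/well, attached for 10-12 hours, then exposed to compounds for 30-36 hours at 37C before ONE-Glo luminescence.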
ELG1 genotoxic: genotoxicity induction in ELG1-luciferase HEK293T cells | AID 504466 | hit rate 1.3% among 330,000 | Potency, µM (doses to about 46 µM), actives largely listed as activators | HEK293T ELG1-luciferase reporter, luminescence, 16 h; note: nearly all actives have a fitted effect of over 60% in size
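Luminescence read-out: rising ELG1-luciferase signal, reflecting elevated ELG1 protein under genetic stress, flags genotoxic compounds. Cells were treated for 16 hr at 37 °C before ONE-Glo detection.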
FLuc modulator: firefly luciferase modulation, counter-screen for miR-21 project | AID 588342 | hit rate 6.9% among 360,000 | purified FLuc, Km substrates, luminescence inhibition | P08659 | Potency, µM (titrated, usually from 57.5 µM), hits mostly inhibitors; note: nearly all actives have a fitted effect of over 55% in size
Target sequence (P08659 whole entry, looked up): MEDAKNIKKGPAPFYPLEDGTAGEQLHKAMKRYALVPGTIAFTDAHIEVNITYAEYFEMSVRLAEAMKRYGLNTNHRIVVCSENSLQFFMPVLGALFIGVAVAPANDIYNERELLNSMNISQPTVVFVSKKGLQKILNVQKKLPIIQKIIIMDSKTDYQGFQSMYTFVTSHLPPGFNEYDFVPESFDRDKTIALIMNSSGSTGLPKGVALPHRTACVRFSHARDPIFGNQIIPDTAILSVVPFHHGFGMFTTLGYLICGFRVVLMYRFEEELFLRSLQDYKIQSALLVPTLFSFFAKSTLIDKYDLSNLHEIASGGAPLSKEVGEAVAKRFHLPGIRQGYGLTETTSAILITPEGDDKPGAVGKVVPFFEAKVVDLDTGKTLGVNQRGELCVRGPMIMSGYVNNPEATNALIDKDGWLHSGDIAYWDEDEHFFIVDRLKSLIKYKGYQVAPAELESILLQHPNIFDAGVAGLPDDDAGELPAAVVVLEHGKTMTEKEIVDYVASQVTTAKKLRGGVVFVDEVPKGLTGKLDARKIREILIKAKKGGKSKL
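Biochemical qHTS of compounds, final roughly 60 µM downward over six points, against 10 nM purified firefly luciferase using Km concentrations of substrates (10 uM D-luciferin, 10 uM ATP) in Tris acetate pH 7.5 buffer; luminescence output.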
NPC1 promoter act: NPC1 promoter activation | hit rate 2.4% among 320,000 | Potency, µM (top dose mostly 9.22 µM), actives largely listed as activators | Huh7 NPC1 promoter luciferase reporter, 24 h; note: nearly all actives have a fitted effect of over 60% in size
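Stably transfected Huh7 (NPC1 promoter→luciferase), 1500 cells/well in Opti-MEM + 10% FBS, 2 h settle, then compound 24 h at 37 °C. Luminescence after 10 min with Amplite reagent.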
Rab9 prom act: Rab9 promoter activation | AID 485297 | Huh7 Rab9 promoter-luciferase reporter, luminescence, 24 h | Potency, µM (titrated, usually from 9.22 µM), actives largely listed as activators | hit rate 2.8% among 320,000; note: nearly all actives have a fitted effect of over 60% in size
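Cell-based reporter: Huh7 stable for Rab9 promoter-driven luciferase, plated in reduced-serum medium with 10% FBS at 1500 cells/well, compound-treated 24 h at 37 °C, luminescence read after 10 min reagent.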
Numbers stand for hits; . = inactive; ? = inconclusive; / = not tested or not shown; [ ] = dose if it differs, or a comment. Calls come from the whole dose curve; as a rule, active = well fitted curve in the direction sought with a large enough effect; inconclusive = small, poorly fitted or top-dose-only effect, or another doubt; inactive = no such curve, though single readings can be large; an effect the other way counts as inactive or inconclusive.

SMILES	SMN2 splice up	ELG1 genotoxic	FLuc modulator	NPC1 promoter act	Rab9 prom act
CC(C)CNC(=S)NNC(=O)c1csc2c1CCC(C)C2 (stereo not given)	.	.	.	.	.
COC(=O)c1ccc(C(NC(=O)OCc2ccccc2)/C(C)=C/[C@@H](C)C(=O)Nc2ccc(OC)cc2)cc1 (stereo not given in full)	.	/	/	/	/
COc1ccc(C(=O)CSc2ccccc2C(=O)O)cc1	11.2µM	.	9.53µM	2.24µM	?
COc1ccc(C(=O)COC(=O)c2cccc(NC(=O)c3ccc(OC)c(OC)c3)c2)cc1	.	/	0.601µM	/	/
Cc1ccc(C(C)C)cc1OCC(=O)N1CCN(C(=O)c2ccco2)CC1	/	.	.	.	.
COc1ccc(Oc2ccc(/C=C/C(=O)c3ccc(O)cc3)cc2[N+](=O)[O-])cc1	.	.	23.9µM	.	.
Oc1ccc(/C=N/Nc2cccc(Cl)n2)c(O)c1	/	?	5.4µM	?	.
NS(=O)(=O)c1ccc(NC(=O)c2cc(-c3cc(Cl)ccc3O)n[nH]2)cc1	/	.	.	.	.
O=C(CCCCl)NC(=S)Nc1ccc(N2CCOCC2)cc1	/	?	.	2.82µM	1.41µM
Clc1ccccc1-c1nnc(COc2ccccc2)o1	12.6µM	/	21.3µM	/	/
CC(OC(=O)Cc1ccc(Br)cc1)C(=O)NC1CCCC1 (stereo not given)	/	.	/	/	/
COc1ccc(OC)c(/C=N/Nc2nncn2/N=C/c2cc(OC)ccc2OC)c1	.	.	15µM	.	.
Cc1cccc(Nc2nc(-c3ccc(O)c(O)c3)cs2)n1	/	?	21µM	.	.
Cc1c(C=C2C(=O)c3ccccc3C2=O)cc(C#N)n1C	/	.	.	.	.
CCOc1ccc(-c2nc(-c3ccc(OC)cc3)no2)cc1OCC	.	.	.	.	.
COc1ccc(N2CCN(c3nc(-c4cccs4)nc4ccccc34)CC2)cc1	/	.	.	.	.
O=C(O)c1cccc2c1-c1ccccc1/C2=N\Nc1ccccc1	/	.	10.7µM	3.16µM	?
O=Cc1ccc(C(=O)OCC(=O)Nc2ccc(F)cc2F)cc1	/	.	.	.	.
CCOc1ccc(N(C)C(=O)CCc2nnc3ccc(NCc4ccco4)nn23)cc1	/	.	.	.	.
Cc1ccc2nc(N/C(=N/S(=O)(=O)c3ccc(F)cc3)c3ccccc3)sc2c1	?	.	8.49µM	.	?
O=C(NNc1c2ccccc2nc2ccccc12)c1cccc(O)c1	.	.	24µM	.	.
N#Cc1ccsc1NC(=O)COC(=O)c1ccc2ccccc2c1	?	?	10.7µM	?	0.447µM
Cc1ccc(Nc2nc(CSc3nnc(-c4cccs4)o3)cs2)cc1	.	?	6.75µM	.	.
O=C(Cn1c(=O)nc(-c2ccccc2)c2cc(Cl)ccc21)NCCCc1ccccc1	.	/	.	/	/
Cc1ccc2cccc(NC(=O)C(C)Oc3ccc(Cl)cc3Cl)c2n1 (stereo not given)	.	/	.	/	/
SMILES	SMN2 splice up	ELG1 genotoxic	FLuc modulator	NPC1 promoter act	Rab9 prom act
Cc1nn(-c2ccccc2)c(Cl)c1/C=N/NC(=O)c1ccccc1NS(=O)(=O)c1cccs1	.	.	12µM	.	.
c1ccc(SCc2nc(-c3ccccn3)no2)cc1	11µM	18µM	17µM	3.5µM	?
CCc1c(O)cc(=O)n(-c2ccccc2)c1-c1ccccc1	.	.	.	.	.
Cc1nc(C)c(-c2csc(Nc3ccc(F)cc3)n2)s1	.	.	?	.	?
O=C(Nc1ccc2nc(-c3cccs3)[nH]c2c1)c1cccs1	.	.	.[2.3 µM]	.	.
Cc1ccc(NC(=O)Nc2nnc(N(C)Cc3ccccc3)s2)cc1	/	/	.	/	/
COc1ccc(OC)c(Nc2nc(-c3sc(C)nc3C)cs2)c1	.	.	?	.	.
O=C1c2ccccc2S(=O)(=O)N1CC1CC(c2ccc(Cl)cc2)=NO1 (stereo not given)	16µM	16µM	2.4µM	3.5µM	2.2µM
Cc1c(N=Nc2ccc(O)cc2)c(=O)n(-c2ccccc2)n1C	.	.	.	.	.
CC1(C)OC(=O)N(c2ccccc2)C12C=Cc1c(ccc3ccccc13)O2 (stereo not given)	.	.	.	.	.
CCCCOc1ccc(C(=O)Nc2ccc(S(=O)(=O)Nc3nc(C)cc(C)n3)cc2)cc1	.	/	?	/	/
c1ccc2[nH]c(NCc3ccc4c(c3)OCO4)nc2c1	/	?	3.4µM	?	?
Cc1ccc2[nH]cc(CCNC(=O)Nc3ccccc3)c2c1	.	.	.	.	.
COc1ccccc1CNC(=O)c1ccc(CSc2nc3ccncc3n2Cc2ccccc2C)cc1	.	/	.	/	/
